Measured values as given in PubChem BioAssay AID1159580 (chemical genetic matrix, 2015).
About 2,000 (36%) of roughly 5,500 compounds were called active. Another 18% or so got no clear call; they are omitted. Rule as the data show it: active = normalized growth mostly below about 0.91 (no sharp cut-off); inconclusive = no clear call, values can overlap the other calls; inactive = mostly above about 0.92. This is one part of the list.

Test: chemical genetic growth profiling, strain panel (AID 1159580);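 also: tested at 20 µM; growth read once vehicle control cultures reached saturation at 30 °C; 1 = growth at the plate median or of vehicle wells; lower values mean less growth of the strain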
Conditions: growth OD

Measured: normalized growth

CC1CCC2(OC1)OC1CC3C4CC[C@H]5C[C@@H](O)CC[C@]5(C)C4CC(=O)[C@]3(C)C1C2C (some centres not stated)
inactive: S. cerevisiae deletion strains, locus YJR075W, strain HOC1, hits give low values 1.01 | S. cerevisiae deletion strains, locus YKL009W, strain mrt4, hits give low values 0.965 | S. cerevisiae deletion strains, locus YKL068W, hits give low values 0.992 | S. cerevisiae deletion strains, locus YKL085W, strain MDH1 (second series), hits give low values 0.989 | S. cerevisiae deletion strains, locus YKL085W, strain MDH1, hits give low values 0.989 | S. cerevisiae deletion strains, locus YKL160W, strain elf1, hits give low values 1.01 | S. cerevisiae deletion strains, locus YKL190W, strain CNB1, hits give low values 1.01 | S. cerevisiae deletion strains, locus YKR001C, strain vps1, hits give low values 0.98 | S. cerevisiae deletion strains, locus YKR026C, strain gcn3, hits give low values 1.02 | S. cerevisiae deletion strains, locus YKR091W, strain srl3, hits give low values 1.01 | S. cerevisiae deletion strains, locus YLL001W, strain dnm1, hits give low values 0.987 | S. cerevisiae deletion strains, locus YLL026W, hits give low values 1.01 | S. cerevisiae deletion strains, locus YLL041C, strain sdh2, hits give low values 1 | S. cerevisiae deletion strains, locus YLR027C, strain aat2, hits give low values 1 | S. cerevisiae deletion strains, locus YLR039C, strain RIC1, hits give low values 0.972 | S. cerevisiae deletion strains, locus YLR058C, strain SHM2, hits give low values 1.01 | S. cerevisiae deletion strains, locus YLR102C, strain apc9, hits give low values 0.982 | S. cerevisiae deletion strains, locus YLR113W, strain HOG1, hits give low values 0.97 | S. cerevisiae deletion strains, locus YLR221C, strain rsa3, hits give low values 0.994 | S. cerevisiae deletion strains, locus YLR258W, strain gsy2, hits give low values 0.995 | S. cerevisiae deletion strains, locus YLR262C, strain YPT6 (second series), hits give low values 0.97 | S. cerevisiae deletion strains, locus YLR262C, strain YPT6, hits give low values 0.993 | S. cerevisiae deletion strains, locus YLR268W, strain sec22, hits give low values 0.952 | S. cerevisiae deletion strains, locus YLR320W, strain mms22, hits give low values 0.975 | S. cerevisiae deletion strains, locus YLR330W, strain CHS5, hits give low values 1.02 | S. cerevisiae deletion strains, locus YLR342W, strain FKS1 (second series), hits give low values 1.06 | S. cerevisiae deletion strains, locus YLR342W, strain FKS1, hits give low values 1 | S. cerevisiae deletion strains, locus YLR357W, strain rsc2, hits give low values 0.992 | S. cerevisiae deletion strains, locus YLR370C, strain arc18, hits give low values 1.02 | S. cerevisiae deletion strains, locus YLR371W, strain rom2, hits give low values 0.976 | S. cerevisiae deletion strains, locus YLR384C, strain iki3, hits give low values 1.02 | S. cerevisiae deletion strains, locus YLR418C, strain cdc73, hits give low values 0.934 | S. cerevisiae deletion strains, locus YML016C, strain PPZ1, hits give low values 1.01 | S. cerevisiae deletion strains, locus YML032C, strain rad52, hits give low values 0.965 | S. cerevisiae deletion strains, locus YML120C, strain ndi1, hits give low values 1 | S. cerevisiae deletion strains, locus YML124C, strain tub3, hits give low values 0.981 | S. cerevisiae deletion strains, locus YMR058W, strain fet3, hits give low values 1.03 | S. cerevisiae deletion strains, locus YMR078C, strain ctf18, hits give low values 1.01 | S. cerevisiae deletion strains, locus YMR125W, strain sto1, hits give low values 1.04 | S. cerevisiae deletion strains, locus YMR129W, hits give low values 1.03 | S. cerevisiae deletion strains, locus YMR205C, strain PFK2, hits give low values 1 | S. cerevisiae deletion strains, locus YMR223W, strain ubp8, hits give low values 0.999 | S. cerevisiae deletion strains, locus YMR231W, strain pep5, hits give low values 1.02 | S. cerevisiae deletion strains, locus YMR263W, strain SAP30, hits give low values 1.01 | S. cerevisiae deletion strains, locus YMR307W, strain GAS1, hits give low values 1.01 | S. cerevisiae deletion strains, locus YNL067W, strain RPL9B, hits give low values 0.991 | S. cerevisiae deletion strains, locus YNL071W, strain lat1, hits give low values 1.02 | S. cerevisiae deletion strains, locus YNL128W, strain TEP1, hits give low values 1.01 | S. cerevisiae deletion strains, locus YNL153C, strain GIM3, hits give low values 0.992 | S. cerevisiae deletion strains, locus YNL183C, strain NPR1, hits give low values 0.943 | S. cerevisiae deletion strains, locus YNL209W, strain ssb2, hits give low values 1.01 | S. cerevisiae deletion strains, locus YNL233W, strain BNI4, hits give low values 0.998 | S. cerevisiae deletion strains, locus YNL248C, strain rpa49, hits give low values 1.02 | S. cerevisiae deletion strains, locus YNL250W, strain rad50, hits give low values 0.98 | S. cerevisiae deletion strains, locus YNL271C, strain bni1, hits give low values 0.979 | S. cerevisiae deletion strains, locus YNL298W, strain CLA4, hits give low values 0.983 | S. cerevisiae deletion strains, locus YNL307C, strain MCK1, hits give low values 0.982 | S. cerevisiae deletion strains, locus YNL322C, strain KRE1 (second series), hits give low values 1.01 | S. cerevisiae deletion strains, locus YNL322C, strain KRE1, hits give low values 1.01 | S. cerevisiae deletion strains, locus YNR049C, strain mso1, hits give low values 1 | S. cerevisiae deletion strains, locus YNR052C, strain pop2, hits give low values 0.982 | S. cerevisiae deletion strains, locus YOL006C, strain TOP1, hits give low values 1.01 | S. cerevisiae deletion strains, locus YOL012C, strain htz1 0.834 | S. cerevisiae deletion strains, locus YOL147C, strain pex11, hits give low values 0.993 | S. cerevisiae deletion strains, locus YOR001W, strain rrp6, hits give low values 0.983 | S. cerevisiae deletion strains, locus YOR061W, strain CKA2, hits give low values 1.01 | S. cerevisiae deletion strains, locus YOR069W, strain VPS5, hits give low values 1.01 | S. cerevisiae deletion strains, locus YOR070C, strain gyp1, hits give low values 1.01 | S. cerevisiae deletion strains, locus YOR080W, strain dia2, hits give low values 1.04 | S. cerevisiae deletion strains, locus YOR083W, strain WHI5, hits give low values 0.957 | S. cerevisiae deletion strains, locus YOR106W, strain vam3, hits give low values 1.02 | S. cerevisiae deletion strains, locus YOR136W, strain idh2, hits give low values 0.995 | S. cerevisiae deletion strains, locus YOR144C, strain elg1, hits give low values 0.989 | S. cerevisiae deletion strains, locus YOR184W, strain ser1, hits give low values 0.96 | S. cerevisiae deletion strains, locus YOR231W, strain MKK1, hits give low values 0.963 | S. cerevisiae deletion strains, locus YOR265W, strain rbl2, hits give low values 1.01 | S. cerevisiae deletion strains, locus YOR270C, strain vph1, hits give low values 1.02 | S. cerevisiae deletion strains, locus YOR290C, strain snf2, hits give low values 1.03 | S. cerevisiae deletion strains, locus YOR316C, strain cot1, hits give low values 0.991 | S. cerevisiae deletion strains, locus YPL051W, strain arl3, hits give low values 1.02 | S. cerevisiae deletion strains, locus YPL055C, strain LGE1, hits give low values 1.02 | S. cerevisiae deletion strains, locus YPL078C, strain atp4, hits give low values 1.06 | S. cerevisiae deletion strains, locus YPL106C, strain sse1, hits give low values 1.02 | S. cerevisiae deletion strains, locus YPL240C, strain hsp82, hits give low values 1.01 | S. cerevisiae deletion strains, locus YPL241C, strain CIN2, hits give low values 1.01 | S. cerevisiae deletion strains, locus YPL256C, strain CLN2, hits give low values 0.963 | S. cerevisiae deletion strains, locus YPR119W, strain clb2, hits give low values 0.989 | S. cerevisiae deletion strains, locus YPR141C, strain kar3, hits give low values 0.986 | S. cerevisiae deletion strains, locus YPR163C, strain tif3, hits give low values 0.98 | S. cerevisiae deletion strains, locus YPR167C, strain met16, hits give low values 0.99 | S. cerevisiae deletion strains, strain wtn01, hits give low values 0.96 | S. cerevisiae strains, strain wild type, hits give low values 1.01
